SMILES strings stand for the structures. Results filed as inconclusive are left out. Where a call stands in place of a potency, no number is given. The source made the active and inactive calls. Calls come from the whole dose curve.

Sequence of Retinoic acid receptor RXR-alpha (Homo sapiens) (P19793 whole entry, looked up): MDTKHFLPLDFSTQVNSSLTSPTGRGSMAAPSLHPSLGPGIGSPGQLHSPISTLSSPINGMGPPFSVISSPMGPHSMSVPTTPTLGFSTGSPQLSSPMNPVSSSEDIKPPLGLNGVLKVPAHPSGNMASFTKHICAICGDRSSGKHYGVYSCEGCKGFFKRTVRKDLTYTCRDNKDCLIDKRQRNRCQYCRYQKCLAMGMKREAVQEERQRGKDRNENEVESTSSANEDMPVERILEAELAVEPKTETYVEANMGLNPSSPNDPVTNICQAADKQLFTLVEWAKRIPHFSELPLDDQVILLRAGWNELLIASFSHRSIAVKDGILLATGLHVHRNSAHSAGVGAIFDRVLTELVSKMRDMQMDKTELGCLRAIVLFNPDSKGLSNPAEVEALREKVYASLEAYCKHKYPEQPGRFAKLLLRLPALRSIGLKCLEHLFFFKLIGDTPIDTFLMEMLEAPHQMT

This assay has as its target Retinoic acid receptor RXR-alpha (Homo sapiens) (UniProt P19793). As to the kind of experiment: qHTS assay to identify small molecule agonists of the RXR signaling pathway (AID 1159527). Note: nearly all actives have a fitted effect of over 35% in size. The settings on record: HEK293T RXRa-UAS-bla, beta-lactamase ratio, 16 h; series mostly up to 76.8 µM. From the text: U.S. Tox21 Program National Center for Advancing Translational Sciences [NCATS] NIH Chemical Genomics Center [NCGC] U.S. Environmental Protection Agency [EPA] National Institutes of Environmental Health Sciences [NIEHS] National Toxicology Program [NTP] U.S. Food and Drug Administration [FDA] Tox21 Assay Overview: The Retinoid X receptor (RXR), a nuclear hormone receptor expressed in liver, spleen, placenta, epidermis, central nervous system. These receptors are able to form homo and heterodimers with other nuclear receptors and due to this heterodimerizing ability, RXR functions as master regulators producing diverse physiological effects. Three subtypes of RXR exist; alpha, beta and gamma. Retinoid X receptor alpha (RXR-alpha) has potential roles in metabolic signaling pathways, skin alopecia, dermal cysts, cardiac development, insulin sensitization etc. Therefore screening environmental chemicals on RXR-alpha signaling can be used for the studies focused on such therapeutic applications. For quantification of RXR-alpha ligands signaling, GeneBLAzer RXR alpha-UAS-bla HEK 293T (Life Technologies, Carlsbad, CA) cells containing a beta-lactamase reporter-gene under control of Retinoid X receptor-alpha response element were used to screen Tox21 10K library.
Tox21 Assay Protocol Summary: RXR-alpha HEK 293T cells were dispensed at 2,000 cells/6 uL of assay medium containing 2% charcoal-stripped FBS using a Multidrop Combi (ThermoFisher Scientific, Waltham, MA) dispenser. The assay was performed in black wall/clear-bottom 1536-well plates (Greiner Bio-One North America Inc. Monroe, NC). 9-cis retinoic acid was used as a positive control in the agonist mode screen. After the assay plates were incubated at 37 C and 5% CO2 for 5 hr, 23 nL of compounds dissolved in DMSO, positive controls or DMSO only were transferred to the assay plate by a Pintool station (Kalypsys, San Diego, CA). The assay plates were incubated at 37 C and 5% CO2 for 16 hr. One uL of LiveBLAzer B/G FRET substrate (Life Technologies) was added using a Flying Reagent Dispenser (Aurora Discovery, San Diego, CA) and the plates were incubated at room temperature for 2 hr. Fluorescence intensity (405 nm excitation, 460/530 nm emission) was measured using an Envision plate reader (PerkinElmer, Shelton, CT).
For the compound `CCCCCCCOC(=O)c1ccc(O)cc1`, the Potency result was “inactive”.

Consider `OCCCCl`, for which the Potency result was “inactive”.

For the compound `CCOC(=O)COc1ccc(C)cc1`, the Potency entry is “inactive”.

With `CCCCCCCCCCc1ccccc1`, the Potency result is “inactive”.

As to `SCCCCCCCCS`, the Potency entry is “inactive”.

Turning to `Clc1nc2ccccc2s1`, the Potency result is “inactive”.

For the compound `CC1CNCC(C)O1` (stereo not given), the Potency entry is “inactive”.

Turning to `CC[N+](CC)(CC)Cc1ccccc1`, the Potency entry is “inactive”.

In the case of `c1ccc(Nc2cccc3ccccc23)cc1`, the Potency result was “inactive”.

With `Cc1ccc(O)cn1`, the Potency entry was “inactive”.

For the compound `CCOC(/C=C(\C)CCC=C(C)C)OCC`, the Potency entry is “inactive”.

With `C/C=C/c1ccc(OC)c(OC)c1`, the Potency entry was “inactive”.

As to `O=C=NCc1cccc(CN=C=O)c1`, the activation was -0.945% [at 15.8 µM] (inactive).

Take `Brc1ccccc1-c1ccccc1`: the Potency result is “inactive”.

Take `Brc1ccccn1`: the Potency result is “inactive”.

`O=C1OC(=O)c2ccc3c4c(ccc1c24)C(=O)OC3=O`: the Potency result was “inactive”.

Consider `CCNc1nc(NC(C)CC)nc(OC)n1` (stereo not given), for which the Potency result is “inactive”.

Take `CCC(=O)CC(C)CC` (stereo not given): the activation is 2.44% [at 0.29 µM] (inactive).

Take `C=C(C)C(=O)OCCC[Si](Cl)(Cl)Cl`: the Potency entry is “inactive”.

`CC(=O)C=O`: the Potency result is “inactive”.

`Clc1cccnc1`: the Potency result was “inactive”.

As for `Oc1cc2ccccc2cc1O`, the Potency result was “inactive”.

Take `ClC/C=C\CCl`: the Potency result is “inactive”.

Take `O=C[C@H](O)[C@H](O)[C@H](O)CO`: the Potency result was “inactive”.

For `CC(C)(C)c1cc(CCC(=O)NCCCCCCNC(=O)CCc2cc(C(C)(C)C)c(O)c(C(C)(C)C)c2)cc(C(C)(C)C)c1O`, the Potency result was “inactive”.

In the case of `CC(COC(=O)c1ccccc1)OC(=O)c1ccccc1` (stereo not given), the Potency result was “inactive”.

Turning to `C/C=C/C(=O)C1=C(C)CCCC1(C)C`, the Potency result is “inactive”.

On to `Cc1cccc(C)n1`, for which the Potency result is “inactive”.

Regarding `Cc1cc(C)c(C=O)c(C)c1`, the Potency entry is “inactive”.

On to `CCCN(CCc1cccs1)[C@H]1CCc2c(O)cccc2C1`, for which the Potency entry was “inactive”.

With `CCCCCCCC(=O)OCC`, the Potency entry was “inactive”.

Turning to `Nc1ncnc2c1ncn2[C@@H]1O[C@H](COP(=O)(O)O)[C@@H](O)[C@H]1O`, the Potency entry was “inactive”.

For `C[Si](C)(C)Cl`, the Potency entry is “inactive”.

Consider `CCCCOC(=O)C(C)CC` (stereo not given), for which the Potency entry was “inactive”.

`CC(C)(C)C1=CC(=O)C=C(C(C)(C)C)C1=O`: the Potency entry is “inactive”.

Consider `CCc1c(C(=O)O)c(=O)cnn1-c1ccc(Cl)cc1`, for which the Potency result is “inactive”.

In the case of `C#CC(O)CCC` (stereo not given), the Potency entry was “inactive”.

`CCCC(O)C(O)CO` (stereo not given): the Potency result was “inactive”.

For `CCc1ccc(O)c(C(C)(C)C)c1`, the Potency result was “inactive”.

As to `Cc1cncc(C)c1`, the Potency result was “inactive”.

The record behind these values is PubChem BioAssay (Tox21).
